Structures are written as SMILES. Unmarked numbers belong to inactive results.
Also: test concentration not given here.

The nature of the first assay: S. cerevisiae RM11-1a growth modifiers, primary screen, strain RM11-1a, OD600, basal, 24 h (AID 1177).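 Also: cultures grown under basal conditions with no added stressor.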 Particulars: OD600, 24 h, higher = more signal, called active from +8 up or from −8 down.
For `CC(C)=CCN[C@H](CO)c1ccccc1`, the z-score is -0.17.

Regarding `COC(=O)[C@@]1(Cc2ccc(F)cc2)[C@H]2c3cc(C(=O)N4CCCC4)n(Cc4ccc(S(C)(=O)=O)cc4)c3C[C@H]2CN1C(=O)c1ccccc1`, the z-score is 0.458.

For the compound `COc1ccc(C#Cc2ccc3c(c2)[C@]2(C(=O)N3)[C@H](C(=O)Nc3nc4ccccc4s3)[C@H]3C(=O)O[C@H](c4ccccc4)[C@H](c4ccccc4)N3[C@@H]2c2ccc(O)cc2)cc1`, the z-score is 1.15.

`[N-]=[N+]=Nc1ccccc1[C@H]1OC(c2ccc(OCCCO)cc2)=N[C@@]1(CCS(=O)(=O)c1ccccc1)C(N)=O`: the z-score is -0.167.

`CC(C)c1ccc(NN2C(C(O)c3ccc(B(O)O)cc3)C=CC3C(=O)N(c4ccccc4)C(=O)C32)cc1` (stereo not given): the z-score was 0.728.

Regarding `COC(=O)[C@@]1(Cc2ccc(F)cc2)[C@H]2c3cc(C(=O)N(C)C)n(Cc4ccccc4)c3C[C@H]2CN1C(=O)c1ccccc1`, the z-score was 1.61.

`[N-]=[N+]=Nc1ccccc1[C@@H]1OC(c2ccc(OCCCO)cc2)=N[C@]1(Cc1ccccc1)C(=O)N1CCOCC1`: the z-score is 0.857.

As for `CN(C)C(=O)[C@]1(Cc2ccccc2N=[N+]=[N-])N=C(c2ccc(OCCCO)cc2)O[C@@H]1c1ccccc1N=[N+]=[N-]`, the z-score is 0.667.

Turning to `CC(C)NC(=O)[C@@]1(c2ccc([N+](=O)[O-])cc2)CC(=O)N(C2CCCCC2)[C@@H]1c1ccc(CO)cc1I`, the z-score was 1.4.

In the case of `COCCOC(=O)N1C(=O)[C@@]2(c3cc(C#Cc4ccc(OC)cc4)ccc31)[C@H](c1ccc(OCCO)cc1)N1[C@H](c3ccccc3)[C@H](c3ccccc3)OC(=O)[C@H]1[C@@H]2C(=O)N1CCN(c2ncccn2)CC1`, the z-score is 3.43.

With `CCC[C@@H]1C[C@@]1(CCC)[C@@H](NC(=O)c1ccccc1)c1cccc(Cl)c1`, the z-score is 2.26.

For `[N-]=[N+]=Nc1ccccc1[C@H]1OC(c2ccc(OCCCO)cc2)=N[C@@]1(CCS(=O)(=O)c1ccccc1)C(=O)NCC(O)CO` (stereo not given in full), the z-score was -0.129.

Consider `O=C1N[C@@H](Cc2ccccc2)C(=O)N2[C@@H]1C[C@@H](C(=O)O)[C@H]2c1cccc(OCCO)c1`, for which the z-score is 0.346.

Regarding `COc1ccc([Si](C)(C)[C@@H]2[C@@H](CC(=O)N3CCC[C@H]3CO)O[C@]3(C(=O)N(c4ccccc4)c4ccccc43)[C@H]2C)cc1`, the z-score is -1.2.

Take `CC(C)N1C(=O)C[C@@](C(=O)NCC(F)(F)F)(c2ccc([N+](=O)[O-])cc2)[C@H]1c1ccc(CO)cc1`: the z-score was -1.09.

`CN1C(=O)C2C=CC(C(O)C#Cc3ccccc3)N(N3CCCCC3)C2C1=O` (stereo not given): the z-score is -0.0362.

On to `C=C(C)[C@@H]1CC=C(C(O)C2C=CC3C(=O)N(C)C(=O)C3N2Nc2ccccc2)CC1` (stereo not given in full), for which the z-score was 1.45.

Regarding `C=CCOC(=O)[C@@H]1[C@H]2C(=O)O[C@H](c3ccccc3)[C@H](c3ccccc3)N2[C@H](c2ccc(OCCOC(=O)[C@@H]3C[C@@H]4C(=O)NCC(=O)N4[C@@H]3c3ccc(O)cc3)cc2)[C@@]12C(=O)Nc1ccc(I)cc12`, the z-score is 1.38.

On to `COC(=O)[C@@]1(Cc2ccc(OC)cc2)[C@H]2c3cc(C(=O)N(C)C)n(CCc4ccccn4)c3C[C@H]2CN1C(=O)c1ccccc1`, for which the z-score was 1.51.

The next assay is described as follows: E. coli acrAB mutant growth effects, primary screen, E. coli filamentation inducers, strain DRC39, OD650, 24 h (AID 1178).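 Also: growth measured as culture turbidity by optical density at 650 nm.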 Particulars: higher = more signal, called active from +8 up or from −8 down.
For the compound `O=C1C2C=CC(C(O)Cc3ccccc3)N(n3cnnc3)C2C(=O)N1Cc1ccccc1` (stereo not given), the z-score was -1.08.

On to `Cc1ccc(S[C@]2(C(=O)NCCCN(C)C)CC(=O)N(Cc3ccccc3C(F)(F)F)[C@@H]2c2ccc(CO)cc2)cc1`, for which the z-score was 0.252.

With `COc1cc(C(O)C2C=CC3C(=O)NC(=O)C3N2Nc2ccccn2)cc(OC)c1OC` (stereo not given), the z-score was -1.24.

Take `C=CCNC(=O)[C@H]1[C@@H]2C(=O)O[C@@H](c3ccccc3)[C@@H](c3ccccc3)N2[C@@H](c2ccccc2OCCO)[C@]12C(=O)Nc1ccc(C#CCC(C(=O)OC)C(=O)OC)cc12`: the z-score was 0.284.

As to `COCCOC(=O)N1C(=O)[C@@]2(c3cc(C#CCNC(N)=O)ccc31)[C@H](C(=O)N1CCN(c3ncccn3)CC1)[C@H]1C(=O)O[C@H](c3ccccc3)[C@H](c3ccccc3)N1[C@@H]2c1ccc(OCCO)cc1`, the z-score was 0.142.

Regarding `CCOC(=O)C[C@H]1[C@H](OC(=O)c2ccc(C(=O)c3ccccc3)cc2)[C@@H](NC(=O)c2ccc3ccccc3c2)c2cc(OCCCO)ccc2N1C(=O)Cc1ccc(OC)cc1`, the z-score is -0.276.

For the compound `C[C@H]1NC(=O)[C@@]23C(=O)N[C@@H](Cc4ccccc4)C2[C@H](C)[C@@]2(C)O[C@H]2C3/C=C/C/C=C\CNC(=O)[C@@H]2CCCN2C1=O` (stereo not given in full), the z-score is 0.901.

Turning to `C=C(CCCC)/C(=C/C[C@@H](OC(=O)c1ccncc1)c1ccc(OCCO)cc1)c1cc(C(=O)OC)ccc1OC`, the z-score is 0.885.

In the case of `CN1C(=O)C2C=CC(C(O)c3ccc([N+](=O)[O-])cc3)N(N3CCCCC3)C2C1=O` (stereo not given), the z-score is -0.884.

On to `CC(C)C(=C=CC[C@H](O)c1ccc(OCCO)cc1)CCO`, for which the z-score is -0.732.

For `C[C@H]1C2[C@H](Cc3ccccc3)NC(=O)[C@]23C(=O)N[C@H](Cc2ccccc2)C(=O)N2CCC[C@H]2C(=O)NC/C=C\C/C=C/C3[C@@H]2O[C@]12C` (stereo not given in full), the z-score is 1.11.

`CN(C)CCCCCCNC(=O)[C@H]1C[C@H]2C(=O)N[C@@H](CCCCN)C(=O)N2[C@H]1c1cccc(OCCO)c1`: the z-score was 0.422.

Turning to `C=CCC(OC(C)=O)[C@@H]1[C@@H](N(Cc2cc3ccccc3o2)C(=O)c2cccc3ccccc23)c2cc(OCCCO)ccc2N1C(=O)c1ccc(-c2ccccc2)cc1` (stereo not given in full), the z-score is 0.75.

`COC(=O)[C@@]1(Cc2ccc(OC)cc2)[C@H]2c3cc(C(=O)N4CCCC4)n(Cc4ccc(O)c(OC)c4)c3C[C@H]2CN1C(=O)c1ccccc1`: the z-score was -0.446.

In the case of `COC(=O)[C@@]1(Cc2ccc(OC)cc2)[C@H]2c3cc(C(=O)N4CCCC4)n(Cc4ccc(C)c(F)c4F)c3C[C@H]2CN1C(=O)c1ccccc1`, the z-score is 0.35.

Regarding `C=CCOC(=O)[C@H]1[C@@H]2C(=O)O[C@@H](c3ccccc3)[C@@H](c3ccccc3)N2[C@@H](c2ccc(OCCOC(=O)[C@@H]3C[C@@H]4C(=O)N[C@@H](CCCCNC(C)=O)C(=O)N4[C@@H]3c3ccc(O)cc3)cc2)[C@]12C(=O)Nc1ccccc12`, the z-score is -0.605.

With `COC(=O)[C@@]1(Cc2ccc(OC)cc2)[C@H]2c3cc(C(=O)N(C)C)n(Cc4ccc(S(C)(=O)=O)cc4)c3C[C@H]2CN1C(=O)c1ccccc1`, the z-score is 0.366.

With `CC(C)=CCN[C@H](CO)c1ccccc1`, the z-score is -0.387.

As to `COC(=O)[C@@]1(Cc2ccc(F)cc2)[C@H]2c3cc(C(=O)N4CCCC4)n(Cc4ccc(S(C)(=O)=O)cc4)c3C[C@H]2CN1C(=O)c1ccccc1`, the z-score is -1.12.

Turning to `COc1ccc(C#Cc2ccc3c(c2)[C@]2(C(=O)N3)[C@H](C(=O)Nc3nc4ccccc4s3)[C@H]3C(=O)O[C@H](c4ccccc4)[C@H](c4ccccc4)N3[C@@H]2c2ccc(O)cc2)cc1`, the z-score was 0.237.

On to `[N-]=[N+]=Nc1ccccc1[C@H]1OC(c2ccc(OCCCO)cc2)=N[C@@]1(CCS(=O)(=O)c1ccccc1)C(N)=O`, for which the z-score is 0.981.

In the case of `CC(C)c1ccc(NN2C(C(O)c3ccc(B(O)O)cc3)C=CC3C(=O)N(c4ccccc4)C(=O)C32)cc1` (stereo not given), the z-score was -0.329.

For `COC(=O)[C@@]1(Cc2ccc(F)cc2)[C@H]2c3cc(C(=O)N(C)C)n(Cc4ccccc4)c3C[C@H]2CN1C(=O)c1ccccc1`, the z-score was -0.342.

Consider `[N-]=[N+]=Nc1ccccc1[C@@H]1OC(c2ccc(OCCCO)cc2)=N[C@]1(Cc1ccccc1)C(=O)N1CCOCC1`, for which the z-score is 0.266.

Regarding `CN(C)C(=O)[C@]1(Cc2ccccc2N=[N+]=[N-])N=C(c2ccc(OCCCO)cc2)O[C@@H]1c1ccccc1N=[N+]=[N-]`, the z-score is 1.01.

For `CC(C)NC(=O)[C@@]1(c2ccc([N+](=O)[O-])cc2)CC(=O)N(C2CCCCC2)[C@@H]1c1ccc(CO)cc1I`, the z-score was 0.543.

As to `COCCOC(=O)N1C(=O)[C@@]2(c3cc(C#Cc4ccc(OC)cc4)ccc31)[C@H](c1ccc(OCCO)cc1)N1[C@H](c3ccccc3)[C@H](c3ccccc3)OC(=O)[C@H]1[C@@H]2C(=O)N1CCN(c2ncccn2)CC1`, the z-score was 0.129.

With `CCC[C@@H]1C[C@@]1(CCC)[C@@H](NC(=O)c1ccccc1)c1cccc(Cl)c1`, the z-score is -0.557.

Turning to `[N-]=[N+]=Nc1ccccc1[C@H]1OC(c2ccc(OCCCO)cc2)=N[C@@]1(CCS(=O)(=O)c1ccccc1)C(=O)NCC(O)CO` (stereo not given in full), the z-score is -0.117.

Consider `O=C1N[C@@H](Cc2ccccc2)C(=O)N2[C@@H]1C[C@@H](C(=O)O)[C@H]2c1cccc(OCCO)c1`, for which the z-score was 0.395.

Turning to `COc1ccc([Si](C)(C)[C@@H]2[C@@H](CC(=O)N3CCC[C@H]3CO)O[C@]3(C(=O)N(c4ccccc4)c4ccccc43)[C@H]2C)cc1`, the z-score was 0.193.

Turning to `CC(C)N1C(=O)C[C@@](C(=O)NCC(F)(F)F)(c2ccc([N+](=O)[O-])cc2)[C@H]1c1ccc(CO)cc1`, the z-score is 0.818.

Regarding `CN1C(=O)C2C=CC(C(O)C#Cc3ccccc3)N(N3CCCCC3)C2C1=O` (stereo not given), the z-score is -0.276.

On to `C=C(C)[C@@H]1CC=C(C(O)C2C=CC3C(=O)N(C)C(=O)C3N2Nc2ccccc2)CC1` (stereo not given in full), for which the z-score was -0.683.

On to `C=CCOC(=O)[C@@H]1[C@H]2C(=O)O[C@H](c3ccccc3)[C@H](c3ccccc3)N2[C@H](c2ccc(OCCOC(=O)[C@@H]3C[C@@H]4C(=O)NCC(=O)N4[C@@H]3c3ccc(O)cc3)cc2)[C@@]12C(=O)Nc1ccc(I)cc12`, for which the z-score is 0.202.

`COC(=O)[C@@]1(Cc2ccc(OC)cc2)[C@H]2c3cc(C(=O)N(C)C)n(CCc4ccccn4)c3C[C@H]2CN1C(=O)c1ccccc1`: the z-score is -1.2.

The values are drawn from PubChem BioAssay.
